Compound activity from PubChem.
NADH coupling: blocks coupling enzymes of NAD/NADH assays; 65,000 tested, 0.02% active; IC50, µM (top dose mostly 10 µM); coupled PK/LDH NADH assays, four targets; AID 774;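 active = single-dose screening hits from any of four coupled enzyme assays that gave an IC50 when retested across doses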;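 note: the DPM-DC format reads NADH fluorescence rather than 340 nm absorbance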
Spn DPM-DC inh: inhibitors of Streptococcus pneumoniae diphosphomevalonate decarboxylase. calls only at 10 µM. purified DPM-DC, PK/LDH coupled NADH fluorescence. 65,000 tested, 0.49% active. AID 556;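 active = the 320 compounds with the highest percent inhibition in the single-dose primary screen, excluding strongly autofluorescent ones, cut at about 32% in these data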;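 note: kinetic rate of NADH fluorescence loss reporting ADP formed by the decarboxylase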
Autofluor 339: intrinsic fluorescence of library compounds, ex339/em460 – biochemical, MLSMR library, data from DPM-DC assay, artefact control, profiling panel; fluorescence fold increase at 10 µM; compound autofluorescence, ex339/em460 nm, NADH buffer; hits give high values; 1 = no-compound wells, NADH background; 65,000 tested, 5.5% active;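 active = at 10 µM, mean starting fluorescence two-fold or more over control wells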;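 note: signal is the first read of a kinetic run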
Spn PMK inh: S. pneumoniae PMK inhibition | purified PMK, PK/LDH-coupled NADH absorbance 340 nm | inhibition, % at 10 µM | 65,000 tested, 0.49% active;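 active = top-ranked compounds by inhibition in the single 10 µM screen, taking a fixed number of the strongest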
MK inhibit: inhibitors of Streptococcus pneumoniae mevalonate kinase; purified MK, PK/LDH-coupled NADH absorbance 340 nm; AID 555; 65,000 tested, 0.48% active; inhibition, % at 10 µM;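 active = ranked among the strongest by inhibition in the single 10 µM screen, a fixed top-ranked set picked for dose follow-up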
A340 absorber: compound absorbs light at 340 nm. fold change at 10 µM. compound absorbance at 340 nm, fold over control. 65,000 tested, under 10 active;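 active = at 10 µM dose, initial 340 nm absorbance at least 2 fold that of control wells; inactive = change under 2 fold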;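 note: initial absorbance extrapolated from kinetic A340 decline of NADH oxidation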
Numbers stand for hits; . = inactive; / = no result shown; + = active, no number. This is a sample that favours compounds with a hit; in the whole collection about 6.3% have one here.

SMILES	NADH coupling	Spn DPM-DC inh	Autofluor 339	Spn PMK inh	MK inhibit	A340 absorber
Cc1ccc(S(=O)(=O)c2cc3c(=O)n4ccccc4nc3n(CC3CCCO3)c2=N)cc1 (configuration not stated)	.	.	.	.	.	.
Nc1[nH]nc2nc(N3CCCC3)nc(-c3ccccc3)c12	.	.	.	.	.	.
CCOc1cc2[nH]c(=O)n(CC3CCC(C(=O)NCCCOC)CC3)c(=O)c2cc1OCC (configuration not stated)	.	.	2.1	.	.	.
COC(=O)c1cc2occc2n1CC(=O)Nc1ccc(OC)c(OC)c1OC	.	+	.	.	.	.
COCCn1c(N)c(S(=O)(=O)c2cccs2)c2nc3ccccc3nc21	.	/	3.93	.	.	.
O=C(Nc1nc2n(n1)C(c1ccccc1)C=C(c1ccccc1)N2)c1ccco1 (configuration not stated)	.	.	2.6	.	.	.
CC(=O)Nc1ccc(NS(=O)(=O)Cc2ccccc2)cc1	.	.	.	.	.	.
O=c1[nH]c2ccccc2nc1-c1cccs1	.	/	4.9	.	.	.
COC(=O)c1ccccc1NC(=O)CN1C(=O)C2CCCN2c2ncc(Cl)cc21 (configuration not stated)	.	.	2.07	.	.	.
O=C(CCN1CCN(c2ccccc2)CC1)Nc1nccs1	.	.	.	.	.	.
CC(=O)Nc1nc2n(n1)C(c1ccc(Cl)cc1)C=C(C)N2 (configuration not stated)	.	/	4.9	.	.	.
CC(C)c1nc2oc3c(NCC4CCCO4)ncnc3c2c2c1COC(C)(C)C2 (configuration not stated)	.	/	3.8	.	.	.
Clc1ccc(OCc2cn3cccnc3n2)c2ncccc12	.	/	2.1	.	.	.
O=C(CNCCC1=CCCCC1)Nc1ccccc1N1CCCCC1	.	.	.	.	.	.
Cc1cc2n(n1)C(c1ccsc1)Nc1ccccc1-2 (configuration not stated)	.	.	2.4	.	.	.
O=C(CN1C(=O)CCSc2ccccc21)Nc1ccc2c(c1)OCO2	.	.	.	.	.	.
COc1ccc(OC)c2c(N3CC(C)OC(C)C3)cc(C(F)(F)F)nc12 (configuration not stated)	.	.	2.1	.	.	.
COCc1cc(C)nc2sc(C(=O)Nc3nccs3)c(N)c12	.	/	2.2	.	.	.
CCOC(=O)C1CCCN(Cc2ccc3c(c2)OCO3)C1 (configuration not stated)	.	.	.	.	.	.
CCN(CC)CCNC(=O)CCn1c(=S)[nH]c2cc3c(cc2c1=O)OCO3	.	.	.	.	.	.
COc1ccc(NC(=O)c2ccco2)cc1NC(=O)c1ccc(C)cc1	.	.	.	27	.	.
CCc1c(C)c2ccc(OCC(=O)OC)cc2oc1=O	.	/	2.94	.	.	.
CNC(=O)Cn1ncc2c(C)n(Cc3ccc(C)cc3)c(C)c2c1=O	.	.	.	34	.	.
C=CCc1cccc2cc(C(=O)N3CCN(C(=O)c4ccco4)CC3)c(=O)oc12	.	.	.	.	.	.
Oc1ccc(-c2nc3ccccn3c2NCc2ccc3c(c2)OCO3)cc1	.	/	3.7	.	.	.
SMILES	NADH coupling	Spn DPM-DC inh	Autofluor 339	Spn PMK inh	MK inhibit	A340 absorber
CN1CCc2c(n(CC(O)CN3C(=O)c4ccccc4S3(=O)=O)c3ccccc23)C1=O (configuration not stated)	.	.	.	.	.	.
COc1nc(-c2ccc(Cl)cc2)ccc1-c1noc(-c2ccco2)n1	.	.	.	.	.	.
Cc1cccn2c(=O)c3cc(C#N)c(=N)n(CCN4CCOCC4)c3nc12	.	/	.	.	.	.
Cc1nc2ccc3nc(NC(=O)c4ccco4)sc3c2s1	.	.	.	30.0	.	.
CCCS(=O)(=O)N1CCC(C(=O)NCCN(C)Cc2ccccc2)CC1	.	.	.	.	.	.
CCSc1nnc(NC(=O)CSc2ncccn2)s1	.	.	.	.	.	.
COc1ccc(OC)c2[nH]c(=O)c(CCNC(=O)c3ccc(Br)o3)cc12	.	.	.	.	.	.
COc1cccc(NC(=O)c2oc3ccccc3c2NC(=O)C(C)(C)C)c1	.	.	.	.	.	.
CCOC(=O)C1CCCN(Cc2c(F)cccc2Cl)C1 (configuration not stated)	.	.	.	.	.	.
COC(=O)c1cc(OC)c(OC)cc1NC(=O)c1ccoc1C	.	/	3.33	.	.	.
c1ccc(-c2nc(Sc3ncnc4c3cnn4-c3ccccc3)n[nH]2)cc1	.	.	.	.	.	.
Cc1nnc(Sc2nc3c(c(=O)[nH]c(=O)n3C)n2CCCc2ccccc2)s1	.	.	.	.	.	.
COc1ccc(CCn2c(=N)c(C(=O)N3CCN(C)CC3)cc3c(=O)n4ccccc4nc32)cc1	.	.	.	.	.	.
Cc1cc(C)c(S(=O)(=O)NCc2cn3c(C)csc3n2)c(C)c1	.	.	.	.	.	.
CCCn1c2c(c(O)c(C(=O)Nc3ccccc3)c1=O)CCCC2	.	.	.	.	.	.
COc1ccc(-c2ccc(-c3nnc(-c4cc(OC)ccc4OC)o3)cc2)cc1	.	/	3.7	.	.	.
Cc1cc(NC(=O)c2ccccc2-c2ccccc2C(=O)O)no1	.	.	.	.	.	.
CC(C)(C)c1ccccc1OCCCCCNCCO	.	.	.	52	44	.
CC(=O)C(Sc1nc(-c2ccc(F)cc2)nc2c1c(=O)n(C)c(=O)n2C)C(C)=O	.	.	.	.	.	.
Cc1ccc2[nH]c(=O)c(CN(CC3CCCO3)C(=O)c3ccco3)cc2c1 (configuration not stated)	.	.	.	.	.	.
CC(C)CCNC(=O)C(c1ccco1)N(Cc1ccccc1)C(=O)c1snc(C(N)=O)c1N (configuration not stated)	.	.	.	.	.	.
Cc1oc2c(CN3CCCC3)c(O)ccc2c(=O)c1Oc1ccccc1Br	.	/	3.85	.	.	.
CCN(CC)C(=O)c1sc2nc(-c3ccncc3)[nH]c(=O)c2c1C	.	/	5	.	.	.
CCOCCc1nnc(NC(=O)CSc2ccccc2)s1	.	.	.	.	.	.
Cc1ccc(CNc2oc(-c3cccs3)nc2C#N)cc1	.	/	3.6	.	.	.
N#Cc1c(N)n(CCNC(=O)c2cccs2)c2nc3ccccc3nc12	.	/	3	.	.	.
Cc1nnc(NS(=O)(=O)c2ccc(N)cc2)s1	.	.	.	.	.	.
COC(=O)c1ccccc1N(Cc1ccccc1)S(C)(=O)=O	.	.	.	.	.	.
CCOC(=O)c1cnc2c(Cl)c(Cl)ccc2c1N1CCN(C)CC1	.	.	.	.	.	.
CCCCn1c(NC(C)=O)c(C#N)c2nc3ccccc3nc21	.	/	3.8	.	.	.
